# According to PubChem BioAssay AID1159580 (chemical genetic matrix, 2015):
# “And” between values parts separate entries of the source, which are not always exact repeats. Identical values can stand only once. About 2,000 (36%) of roughly 5,500 compounds were called active. Roughly 18% stayed inconclusive and do not appear here. The list shows a part of the results. A number with no mark means an inactive call. Cut-off read from the data, not from the text of the source: active = normalized growth mostly below about 0.91 (no sharp cut-off); inconclusive = no clear call, values can overlap the other calls; inactive = mostly above about 0.92.
# Test: chemical genetic growth profiling, strain panel (AID 1159580);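 note: tested at 20 µM; growth read once vehicle control cultures reached saturation at 30 °C; 1 = growth at the plate median or of vehicle wells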
# Conditions: growth OD
compound,measurement,setting,value
CCCCNc1ccc(C(=O)OCCN(C)C)cc1,normalized growth,"S. cerevisiae deletion strains, locus YJR075W, strain HOC1, stronger effect = lower value",1.02
same,normalized growth,"S. cerevisiae deletion strains, locus YKL009W, strain mrt4, stronger effect = lower value",1.02
same,normalized growth,"S. cerevisiae deletion strains, locus YKL068W, stronger effect = lower value",1.01
same,normalized growth,"S. cerevisiae deletion strains, locus YKL085W, strain MDH1 (second series), stronger effect = lower value",1.01
same,normalized growth,"S. cerevisiae deletion strains, locus YKL085W, strain MDH1, stronger effect = lower value",1.01
same,normalized growth,"S. cerevisiae deletion strains, locus YKL160W, strain elf1, stronger effect = lower value",1.03
same,normalized growth,"S. cerevisiae deletion strains, locus YKL190W, strain CNB1, stronger effect = lower value",1.01
same,normalized growth,"S. cerevisiae deletion strains, locus YKR001C, strain vps1, stronger effect = lower value",1.01
same,normalized growth,"S. cerevisiae deletion strains, locus YKR026C, strain gcn3, stronger effect = lower value",1.01
same,normalized growth,"S. cerevisiae deletion strains, locus YKR091W, strain srl3, stronger effect = lower value",1.01
same,normalized growth,"S. cerevisiae deletion strains, locus YLL001W, strain dnm1, stronger effect = lower value",1
same,normalized growth,"S. cerevisiae deletion strains, locus YLL026W, stronger effect = lower value",1.01
same,normalized growth,"S. cerevisiae deletion strains, locus YLL041C, strain sdh2, stronger effect = lower value",0.998
same,normalized growth,"S. cerevisiae deletion strains, locus YLR027C, strain aat2, stronger effect = lower value",1.01
same,normalized growth,"S. cerevisiae deletion strains, locus YLR039C, strain RIC1, stronger effect = lower value",1.14
same,normalized growth,"S. cerevisiae deletion strains, locus YLR058C, strain SHM2, stronger effect = lower value",1.01
same,normalized growth,"S. cerevisiae deletion strains, locus YLR102C, strain apc9, stronger effect = lower value",1.02
same,normalized growth,"S. cerevisiae deletion strains, locus YLR113W, strain HOG1, stronger effect = lower value",0.982
same,normalized growth,"S. cerevisiae deletion strains, locus YLR221C, strain rsa3, stronger effect = lower value",0.975
same,normalized growth,"S. cerevisiae deletion strains, locus YLR258W, strain gsy2, stronger effect = lower value",1.02
same,normalized growth,"S. cerevisiae deletion strains, locus YLR262C, strain YPT6 (second series), stronger effect = lower value",1.05
same,normalized growth,"S. cerevisiae deletion strains, locus YLR262C, strain YPT6, stronger effect = lower value",1.13
same,normalized growth,"S. cerevisiae deletion strains, locus YLR268W, strain sec22, stronger effect = lower value",1.04
same,normalized growth,"S. cerevisiae deletion strains, locus YLR320W, strain mms22, stronger effect = lower value",0.988
same,normalized growth,"S. cerevisiae deletion strains, locus YLR330W, strain CHS5, stronger effect = lower value",1
same,normalized growth,"S. cerevisiae deletion strains, locus YLR342W, strain FKS1 (second series), stronger effect = lower value",1
same,normalized growth,"S. cerevisiae deletion strains, locus YLR342W, strain FKS1, stronger effect = lower value",1.02
same,normalized growth,"S. cerevisiae deletion strains, locus YLR357W, strain rsc2, stronger effect = lower value",1.13
same,normalized growth,"S. cerevisiae deletion strains, locus YLR370C, strain arc18, stronger effect = lower value",1.01
same,normalized growth,"S. cerevisiae deletion strains, locus YLR371W, strain rom2, stronger effect = lower value",1.02
same,normalized growth,"S. cerevisiae deletion strains, locus YLR384C, strain iki3, stronger effect = lower value",1.02
same,normalized growth,"S. cerevisiae deletion strains, locus YLR418C, strain cdc73, stronger effect = lower value",1.01
same,normalized growth,"S. cerevisiae deletion strains, locus YML016C, strain PPZ1, stronger effect = lower value",1
same,normalized growth,"S. cerevisiae deletion strains, locus YML032C, strain rad52, stronger effect = lower value",1.02
same,normalized growth,"S. cerevisiae deletion strains, locus YML120C, strain ndi1, stronger effect = lower value",0.995
same,normalized growth,"S. cerevisiae deletion strains, locus YML124C, strain tub3, stronger effect = lower value",1.02
same,normalized growth,"S. cerevisiae deletion strains, locus YMR058W, strain fet3, stronger effect = lower value",1.02
same,normalized growth,"S. cerevisiae deletion strains, locus YMR078C, strain ctf18, stronger effect = lower value",1.02
same,normalized growth,"S. cerevisiae deletion strains, locus YMR125W, strain sto1, stronger effect = lower value",1.05
same,normalized growth,"S. cerevisiae deletion strains, locus YMR129W, stronger effect = lower value",1.01
same,normalized growth,"S. cerevisiae deletion strains, locus YMR205C, strain PFK2, stronger effect = lower value",1.02
same,normalized growth,"S. cerevisiae deletion strains, locus YMR223W, strain ubp8, stronger effect = lower value",1.01
same,normalized growth,"S. cerevisiae deletion strains, locus YMR231W, strain pep5, stronger effect = lower value",1.02
same,normalized growth,"S. cerevisiae deletion strains, locus YMR307W, strain GAS1, stronger effect = lower value",0.943 and 1.02
same,normalized growth,"S. cerevisiae deletion strains, locus YNL067W, strain RPL9B, stronger effect = lower value",1.01
same,normalized growth,"S. cerevisiae deletion strains, locus YNL071W, strain lat1, stronger effect = lower value",1.02
same,normalized growth,"S. cerevisiae deletion strains, locus YNL128W, strain TEP1, stronger effect = lower value",1.02
same,normalized growth,"S. cerevisiae deletion strains, locus YNL153C, strain GIM3, stronger effect = lower value",1
same,normalized growth,"S. cerevisiae deletion strains, locus YNL175C, strain NOP13, stronger effect = lower value",1.01
same,normalized growth,"S. cerevisiae deletion strains, locus YNL183C, strain NPR1, stronger effect = lower value",0.93
same,normalized growth,"S. cerevisiae deletion strains, locus YNL197C, strain WHI3, stronger effect = lower value",0.982
same,normalized growth,"S. cerevisiae deletion strains, locus YNL209W, strain ssb2, stronger effect = lower value",1.02
same,normalized growth,"S. cerevisiae deletion strains, locus YNL224C, strain SQS1, stronger effect = lower value",0.99
same,normalized growth,"S. cerevisiae deletion strains, locus YNL233W, strain BNI4, stronger effect = lower value",1
same,normalized growth,"S. cerevisiae deletion strains, locus YNL248C, strain rpa49, stronger effect = lower value",1.13 [resistant] (active)
same,normalized growth,"S. cerevisiae deletion strains, locus YNL250W, strain rad50, stronger effect = lower value",0.998
same,normalized growth,"S. cerevisiae deletion strains, locus YNL271C, strain bni1, stronger effect = lower value",1.01
same,normalized growth,"S. cerevisiae deletion strains, locus YNL298W, strain CLA4, stronger effect = lower value",1.02
same,normalized growth,"S. cerevisiae deletion strains, locus YNL307C, strain MCK1, stronger effect = lower value",1.02
same,normalized growth,"S. cerevisiae deletion strains, locus YNL322C, strain KRE1 (second series), stronger effect = lower value",1.01
same,normalized growth,"S. cerevisiae deletion strains, locus YNL322C, strain KRE1, stronger effect = lower value",1.01 and 1.02
same,normalized growth,"S. cerevisiae deletion strains, locus YNR049C, strain mso1, stronger effect = lower value",1.02
same,normalized growth,"S. cerevisiae deletion strains, locus YNR052C, strain pop2, stronger effect = lower value",1.01
same,normalized growth,"S. cerevisiae deletion strains, locus YOL006C, strain TOP1, stronger effect = lower value",0.943
same,normalized growth,"S. cerevisiae deletion strains, locus YOL012C, strain htz1",0.973
same,normalized growth,"S. cerevisiae deletion strains, locus YOL147C, strain pex11, stronger effect = lower value",1.02
same,normalized growth,"S. cerevisiae deletion strains, locus YOR001W, strain rrp6, stronger effect = lower value",0.954
same,normalized growth,"S. cerevisiae deletion strains, locus YOR061W, strain CKA2, stronger effect = lower value",1
same,normalized growth,"S. cerevisiae deletion strains, locus YOR069W, strain VPS5, stronger effect = lower value",1.01
same,normalized growth,"S. cerevisiae deletion strains, locus YOR070C, strain gyp1, stronger effect = lower value",1
same,normalized growth,"S. cerevisiae deletion strains, locus YOR080W, strain dia2, stronger effect = lower value",1
same,normalized growth,"S. cerevisiae deletion strains, locus YOR083W, strain WHI5 (second series), stronger effect = lower value",0.999
same,normalized growth,"S. cerevisiae deletion strains, locus YOR083W, strain WHI5, stronger effect = lower value",1.02
same,normalized growth,"S. cerevisiae deletion strains, locus YOR106W, strain vam3, stronger effect = lower value",1.04
same,normalized growth,"S. cerevisiae deletion strains, locus YOR136W, strain idh2, stronger effect = lower value",1.02
same,normalized growth,"S. cerevisiae deletion strains, locus YOR144C, strain elg1, stronger effect = lower value",1.01
same,normalized growth,"S. cerevisiae deletion strains, locus YOR184W, strain ser1, stronger effect = lower value",1.04
same,normalized growth,"S. cerevisiae deletion strains, locus YOR231W, strain MKK1, stronger effect = lower value",0.995
same,normalized growth,"S. cerevisiae deletion strains, locus YOR265W, strain rbl2, stronger effect = lower value",1.02
same,normalized growth,"S. cerevisiae deletion strains, locus YOR270C, strain vph1, stronger effect = lower value",0.988
same,normalized growth,"S. cerevisiae deletion strains, locus YOR290C, strain snf2, stronger effect = lower value",1.06
same,normalized growth,"S. cerevisiae deletion strains, locus YOR316C, strain cot1, stronger effect = lower value",1.02
same,normalized growth,"S. cerevisiae deletion strains, locus YPL051W, strain arl3, stronger effect = lower value",1.03
same,normalized growth,"S. cerevisiae deletion strains, locus YPL055C, strain LGE1, stronger effect = lower value",1.02
same,normalized growth,"S. cerevisiae deletion strains, locus YPL078C, strain atp4, stronger effect = lower value",1.04
same,normalized growth,"S. cerevisiae deletion strains, locus YPL106C, strain sse1, stronger effect = lower value",1.05
same,normalized growth,"S. cerevisiae deletion strains, locus YPL240C, strain hsp82, stronger effect = lower value",0.998
same,normalized growth,"S. cerevisiae deletion strains, locus YPL241C, strain CIN2, stronger effect = lower value",1
same,normalized growth,"S. cerevisiae deletion strains, locus YPL256C, strain CLN2, stronger effect = lower value",0.964
same,normalized growth,"S. cerevisiae deletion strains, locus YPR119W, strain clb2, stronger effect = lower value",1.01
same,normalized growth,"S. cerevisiae deletion strains, locus YPR141C, strain kar3, stronger effect = lower value",1.02
same,normalized growth,"S. cerevisiae deletion strains, locus YPR163C, strain tif3, stronger effect = lower value",1.02
same,normalized growth,"S. cerevisiae deletion strains, locus YPR167C, strain met16, stronger effect = lower value",1.02
same,normalized growth,"S. cerevisiae deletion strains, strain wtn01, stronger effect = lower value",1.04
same,normalized growth,"S. cerevisiae strains, strain wild type, stronger effect = lower value",1
